# Results taken from ChEMBL document CHEMBL1961873, “Compounds: GSK PKIS; Assays: Nanosyn kinase panel” (2012).
# “And” between values parts separate entries of the source, which are not always exact repeats. Identical values can stand only once.
# Columns and labels:
# [1] = molecular target: Serine/threonine-protein kinase PAK 6 (Homo sapiens) (UniProt Q9NQU5); settings: at 1 µM;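 also: values are mean percent inhibition of PAK6 kinase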
# [2] = system: Tyrosine-protein kinase ABL1 (Homo sapiens), P00519 [E255K]; settings: at 0.1 µM
# [3] = system: Tyrosine-protein kinase ABL1 (Homo sapiens), P00519 [E255K]; settings: at 1 µM
# [4] = system: Tyrosine-protein kinase ABL1 (Homo sapiens), P00519 [H396P]; settings: at 0.1 µM
# [5] = system: Tyrosine-protein kinase ABL1 (Homo sapiens), P00519 [H396P]; settings: at 1 µM
# [6] = system: Tyrosine-protein kinase ABL1 (Homo sapiens), P00519 [M351T]; settings: at 0.1 µM
# [7] = system: Tyrosine-protein kinase ABL1 (Homo sapiens), P00519 [M351T]; settings: at 1 µM
# [8] = system: Tyrosine-protein kinase ABL1 (Homo sapiens), P00519 [Q252H]; settings: at 0.1 µM
# [9] = system: Tyrosine-protein kinase ABL1 (Homo sapiens), P00519 [Q252H]; settings: at 1 µM
# [10] = system: Tyrosine-protein kinase ABL1 (Homo sapiens), P00519 [T315I]; settings: at 0.1 µM
# [11] = system: Tyrosine-protein kinase ABL1 (Homo sapiens), P00519 [T315I]; settings: at 1 µM
# [12] = system: Tyrosine-protein kinase ABL1 (Homo sapiens), P00519 [Y253F]; settings: at 0.1 µM
# [13] = system: Tyrosine-protein kinase ABL1 (Homo sapiens), P00519 [Y253F]; settings: at 1 µM
# [14] = molecular target: Tyrosine-protein kinase ABL1 (Homo sapiens) (UniProt P00519); settings: at 0.1 µM
# [15] = molecular target: Tyrosine-protein kinase ABL1 (Homo sapiens) (UniProt P00519); settings: at 1 µM
# [16] = molecular target: ALK tyrosine kinase receptor (Homo sapiens) (UniProt Q9UM73); settings: at 0.1 µM
# [17] = molecular target: ALK tyrosine kinase receptor (Homo sapiens) (UniProt Q9UM73); settings: at 1 µM
# [18] = molecular target: Tyrosine-protein kinase ABL2 (Homo sapiens) (UniProt P42684); settings: at 0.1 µM
# [19] = molecular target: Tyrosine-protein kinase ABL2 (Homo sapiens) (UniProt P42684); settings: at 1 µM
# [20] = molecular target: Tyrosine-protein kinase receptor UFO (Homo sapiens) (UniProt P30530); settings: at 0.1 µM;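 also: values are mean percent inhibition of AXL from the GSK PKIS screen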
# Chain of Tyrosine-protein kinase receptor UFO (Homo sapiens) (P30530 whole entry): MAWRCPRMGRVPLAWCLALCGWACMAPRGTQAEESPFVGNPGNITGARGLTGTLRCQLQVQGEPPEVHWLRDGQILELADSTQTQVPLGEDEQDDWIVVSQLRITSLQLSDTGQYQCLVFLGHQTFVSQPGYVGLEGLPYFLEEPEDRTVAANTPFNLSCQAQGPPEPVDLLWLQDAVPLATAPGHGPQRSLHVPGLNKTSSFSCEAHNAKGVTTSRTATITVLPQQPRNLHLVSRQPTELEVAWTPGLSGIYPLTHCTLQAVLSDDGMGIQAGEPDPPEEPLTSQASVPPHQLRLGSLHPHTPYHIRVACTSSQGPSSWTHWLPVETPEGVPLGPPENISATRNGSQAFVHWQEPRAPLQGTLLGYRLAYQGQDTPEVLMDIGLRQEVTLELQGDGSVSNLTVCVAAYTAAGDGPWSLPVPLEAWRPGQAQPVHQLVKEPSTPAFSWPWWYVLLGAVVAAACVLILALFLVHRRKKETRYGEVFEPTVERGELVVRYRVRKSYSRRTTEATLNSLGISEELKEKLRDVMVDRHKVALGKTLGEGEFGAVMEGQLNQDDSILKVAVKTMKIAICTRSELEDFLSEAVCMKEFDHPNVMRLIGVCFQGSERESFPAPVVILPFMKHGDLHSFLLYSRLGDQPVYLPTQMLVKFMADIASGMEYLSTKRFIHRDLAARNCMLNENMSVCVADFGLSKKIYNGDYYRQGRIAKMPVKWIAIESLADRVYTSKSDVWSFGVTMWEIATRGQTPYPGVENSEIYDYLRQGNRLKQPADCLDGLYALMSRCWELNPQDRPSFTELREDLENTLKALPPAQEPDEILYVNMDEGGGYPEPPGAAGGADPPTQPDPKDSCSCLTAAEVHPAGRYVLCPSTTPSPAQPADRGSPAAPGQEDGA
# Chain of Tyrosine-protein kinase ABL2 (Homo sapiens) (P42684 whole entry): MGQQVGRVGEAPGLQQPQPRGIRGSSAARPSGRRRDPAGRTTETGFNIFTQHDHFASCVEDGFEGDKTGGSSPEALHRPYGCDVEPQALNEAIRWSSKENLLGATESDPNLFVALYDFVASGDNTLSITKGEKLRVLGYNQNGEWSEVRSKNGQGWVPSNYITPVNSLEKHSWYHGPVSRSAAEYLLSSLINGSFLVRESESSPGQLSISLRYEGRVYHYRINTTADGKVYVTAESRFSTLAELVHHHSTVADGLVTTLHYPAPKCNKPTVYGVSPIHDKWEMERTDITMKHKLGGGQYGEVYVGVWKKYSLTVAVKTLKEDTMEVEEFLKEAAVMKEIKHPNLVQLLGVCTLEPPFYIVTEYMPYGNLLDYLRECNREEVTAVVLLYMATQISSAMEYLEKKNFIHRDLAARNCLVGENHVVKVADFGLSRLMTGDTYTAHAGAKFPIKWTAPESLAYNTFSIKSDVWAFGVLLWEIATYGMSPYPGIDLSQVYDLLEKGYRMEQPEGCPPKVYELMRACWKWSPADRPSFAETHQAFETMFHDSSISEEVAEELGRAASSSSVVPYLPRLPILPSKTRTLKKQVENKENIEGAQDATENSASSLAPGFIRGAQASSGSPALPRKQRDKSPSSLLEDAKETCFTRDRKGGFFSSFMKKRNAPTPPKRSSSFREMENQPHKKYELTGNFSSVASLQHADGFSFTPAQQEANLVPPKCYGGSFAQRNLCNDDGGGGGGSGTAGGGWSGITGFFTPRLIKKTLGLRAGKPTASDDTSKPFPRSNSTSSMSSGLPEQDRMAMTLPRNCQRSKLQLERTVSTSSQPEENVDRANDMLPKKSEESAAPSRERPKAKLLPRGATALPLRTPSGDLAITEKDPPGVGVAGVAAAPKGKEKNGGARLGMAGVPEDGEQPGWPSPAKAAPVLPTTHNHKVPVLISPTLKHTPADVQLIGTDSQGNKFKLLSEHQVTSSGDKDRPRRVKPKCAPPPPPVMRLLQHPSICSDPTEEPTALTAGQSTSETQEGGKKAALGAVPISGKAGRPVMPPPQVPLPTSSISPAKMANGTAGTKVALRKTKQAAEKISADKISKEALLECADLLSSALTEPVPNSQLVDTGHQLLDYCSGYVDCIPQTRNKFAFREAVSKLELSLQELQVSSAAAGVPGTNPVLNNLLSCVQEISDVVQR
# Chain of Serine/threonine-protein kinase PAK 6 (Homo sapiens) (Q9NQU5 whole entry, looked up): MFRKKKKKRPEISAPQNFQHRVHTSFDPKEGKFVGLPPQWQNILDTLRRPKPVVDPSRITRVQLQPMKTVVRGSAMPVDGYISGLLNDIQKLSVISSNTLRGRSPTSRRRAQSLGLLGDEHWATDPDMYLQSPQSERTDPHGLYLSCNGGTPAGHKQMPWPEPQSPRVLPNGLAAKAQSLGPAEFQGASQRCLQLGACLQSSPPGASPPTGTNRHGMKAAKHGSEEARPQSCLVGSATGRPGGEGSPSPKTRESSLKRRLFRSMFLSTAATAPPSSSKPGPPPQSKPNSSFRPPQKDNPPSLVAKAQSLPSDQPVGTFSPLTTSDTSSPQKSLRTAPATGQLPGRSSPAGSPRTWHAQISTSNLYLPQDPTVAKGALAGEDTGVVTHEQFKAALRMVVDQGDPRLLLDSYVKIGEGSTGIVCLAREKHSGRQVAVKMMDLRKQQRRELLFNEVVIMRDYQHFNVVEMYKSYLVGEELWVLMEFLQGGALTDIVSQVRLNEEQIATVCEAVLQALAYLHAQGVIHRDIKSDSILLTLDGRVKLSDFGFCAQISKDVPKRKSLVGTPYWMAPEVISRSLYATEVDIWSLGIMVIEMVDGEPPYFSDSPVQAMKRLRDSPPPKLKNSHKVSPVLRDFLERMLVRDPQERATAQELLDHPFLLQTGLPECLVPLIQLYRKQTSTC
# Chain of ALK tyrosine kinase receptor (Homo sapiens) (Q9UM73 19-1620 limits assumed): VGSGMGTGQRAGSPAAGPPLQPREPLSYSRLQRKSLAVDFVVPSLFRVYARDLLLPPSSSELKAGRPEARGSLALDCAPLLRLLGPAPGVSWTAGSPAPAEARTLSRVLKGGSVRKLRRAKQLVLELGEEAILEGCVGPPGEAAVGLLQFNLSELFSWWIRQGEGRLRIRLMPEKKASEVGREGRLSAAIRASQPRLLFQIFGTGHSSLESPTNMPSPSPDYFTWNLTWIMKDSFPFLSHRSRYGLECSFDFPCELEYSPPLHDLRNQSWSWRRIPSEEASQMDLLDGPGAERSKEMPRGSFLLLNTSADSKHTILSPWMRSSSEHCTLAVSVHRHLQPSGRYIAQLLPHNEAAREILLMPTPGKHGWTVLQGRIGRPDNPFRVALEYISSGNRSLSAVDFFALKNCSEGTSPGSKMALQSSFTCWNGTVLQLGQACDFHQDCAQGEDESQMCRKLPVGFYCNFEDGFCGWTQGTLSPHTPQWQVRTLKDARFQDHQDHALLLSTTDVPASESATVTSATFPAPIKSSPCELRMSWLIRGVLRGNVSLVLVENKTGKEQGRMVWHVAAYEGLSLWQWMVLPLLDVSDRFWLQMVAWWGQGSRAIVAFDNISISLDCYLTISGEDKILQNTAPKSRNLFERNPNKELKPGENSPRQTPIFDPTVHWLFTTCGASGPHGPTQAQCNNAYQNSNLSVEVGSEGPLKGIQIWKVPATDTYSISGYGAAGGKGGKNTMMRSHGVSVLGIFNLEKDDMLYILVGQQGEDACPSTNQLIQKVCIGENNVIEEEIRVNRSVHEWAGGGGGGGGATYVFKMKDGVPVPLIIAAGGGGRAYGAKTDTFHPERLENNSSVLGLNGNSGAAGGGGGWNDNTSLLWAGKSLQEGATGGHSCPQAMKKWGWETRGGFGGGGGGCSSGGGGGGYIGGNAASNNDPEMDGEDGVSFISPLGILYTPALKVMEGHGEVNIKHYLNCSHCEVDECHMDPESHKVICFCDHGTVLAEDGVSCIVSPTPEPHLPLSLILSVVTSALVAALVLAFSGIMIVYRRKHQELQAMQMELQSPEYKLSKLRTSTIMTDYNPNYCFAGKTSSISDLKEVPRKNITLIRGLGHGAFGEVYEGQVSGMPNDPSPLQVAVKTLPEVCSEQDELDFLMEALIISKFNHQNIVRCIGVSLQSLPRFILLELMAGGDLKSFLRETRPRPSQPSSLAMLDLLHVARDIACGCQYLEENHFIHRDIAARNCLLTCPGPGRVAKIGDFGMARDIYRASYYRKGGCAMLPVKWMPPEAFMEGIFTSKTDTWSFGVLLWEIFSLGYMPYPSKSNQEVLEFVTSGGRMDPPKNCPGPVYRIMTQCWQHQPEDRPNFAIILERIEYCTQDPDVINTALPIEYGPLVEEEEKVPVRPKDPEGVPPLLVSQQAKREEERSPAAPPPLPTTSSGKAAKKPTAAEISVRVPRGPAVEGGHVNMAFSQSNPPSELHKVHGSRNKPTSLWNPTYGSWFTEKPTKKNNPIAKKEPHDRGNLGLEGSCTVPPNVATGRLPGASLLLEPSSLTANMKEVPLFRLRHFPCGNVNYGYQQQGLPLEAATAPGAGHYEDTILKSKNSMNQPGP
Structure (SMILES),inhibition [1],inhibition [2],inhibition [3],inhibition [4],inhibition [5],inhibition [6],inhibition [7],inhibition [8],inhibition [9],inhibition [10],inhibition [11],inhibition [12],inhibition [13],inhibition [14],inhibition [15],inhibition [16],inhibition [17],inhibition [18],inhibition [19],inhibition [20]
O=C(O[C@H]1CN[C@H](C#Cc2cc3ncnc(Nc4ccc(OCc5cccc(F)c5)c(Cl)c4)c3s2)C1)N1CCOCC1,-5.21%,0.66%,4.53%,3.67%,5.92%,2.25%,4.53%,3.47%,2.92%,4.04%,6.54%,2.93%,5.78%,1.93%,3.32%,7.04%,6.43%,0.82%,0.68%,-7.05%
OCCCNc1nccc(-c2c(-c3ccc(F)cc3)nn3cc(C(F)(F)F)ccc23)n1,-2.02%,3.05%,3.11%,3.42%,3.33%,2.71%,3%,4.61%,3.52%,1.5%,1.6%,4.75%,4.88%,6.03%,11.5%,1.23%,2.86%,3.63%,7.2%,-4.91%
COc1c(C(N)=O)cc(-c2ccc(Cl)cc2)cc1-c1ccc(S(N)(=O)=O)cc1,-4.53%,2.38%,3.7%,3.77%,5.78%,1.02%,1.14%,3.13%,5.89%,3.24%,2.49%,2.41%,4.61%,3.19%,3.54%,5.82%,7.26%,2.13%,3.9%,-6.59%
Cc1cc(O)cc(C)c1/C=C/c1cncc(C(=O)OC(C)(C)C)c1,-0.98%,4.42%,21.6%,7.59%,35%,9.08%,46%,11.7%,52.5%,1.3%,4.07%,9.34%,38.4%,5.51%,31.9%,3.06%,5.54%,8.31%,36.2%,-3.22%
Cc1cc(O)cc(C)c1/C=C/c1cncc(C(N)=O)c1,10.6%,15.7%,61%,20.4%,70.1%,18.5%,69%,18.7%,67.5%,2.31%,7.26%,27.8%,73.6%,15.1%,66%,3.62%,4.41%,12.2%,59.3%,-2.07%
Fc1cccc(COc2ccc(Nc3ncncc3C#Cc3ccccc3)cc2Cl)c1,-8.4%,3.27%,5.06%,3.58%,4.02%,0.94%,5.32%,4.91%,3.96%,4.11%,5.21%,2.86%,4.69%,4.16%,11.3%,2.52%,4.64%,3.23%,1.72%,-5.96%
CNC(=O)c1sc(-n2cnc3cc(OC)c(OC)cc32)cc1OCc1ccccc1C(F)(F)F,-4.28%,1.88%,9.07%,3.16%,10.5%,0.2%,6.66%,4.26%,7.88%,1.96%,4.16%,2.46%,10.3%,8.39%,17.2%,3.52%,5.76%,5.79%,13.2%,-4.3%
NS(=O)(=O)c1cccc(N/C=C2\C(=O)Nc3ccccc32)c1,1.64%,5.29%,7.64%,6.01%,8.67%,3.89%,8.75%,5.8%,8.71%,3.14%,8.55%,5.67%,11%,3.17%,10.9%,2.94%,12.7%,4.2%,13.3%,-7.48%
N#Cc1ccc2c(-c3ccnc(NC4CC4)n3)c(-c3ccc(F)cc3)nn2c1,-2.35%,-0.39%,0.55%,-0.57%,3.93%,-0.71%,3.61%,0.81%,4.72%,-0.18%,1.49%,-0.67%,3.58%,-0.74%,6.61%,0.92%,0.32%,0.94%,5.29%,-4.43%
O=C(Nc1n[nH]c2nnc(-c3cccnc3)cc12)C1CC1,-4.92%,-1.11%,1.39%,0.14%,3.4%,2.2%,3.78%,0.59%,2.57%,-0.5%,3.43%,0.48%,3.53%,3.47%,6.91%,0.19%,1.54%,0.77%,3.61%,0.08%
N#Cc1cccc(Nc2ncc(-c3ccccc3)o2)c1,-3.46%,1.93%,13.5%,4.61%,26.9%,2.88%,27.1%,3.25%,21.2%,2.21%,10.4%,4.28%,21.7%,3.9%,20.6%,1.63%,2.63%,4.38%,20.3%,-2.1%
CS(=O)(=O)Nc1ccc(-c2ccc3c(NC(=O)C4CC4)n[nH]c3c2)cc1,5.45%,2.53%,5.92%,4.24%,17.5%,4.89%,20.3%,4.73%,9.35%,4.61%,16.9%,5.2%,9.04%,3.79%,9.67%,3.16%,11%,2.46%,4.71%,-3.54%
CCn1c(-c2nonc2N)nc2cncc(C(=O)NCCNC)c21,-1.02%,3.42%,4.29%,3.77%,6.65%,-0.31%,3.11%,4.53%,5.61%,3.85%,5.14%,8.7%,7.62%,3.3%,5.3%,1.99%,4.23%,2.36%,4.11%,-8.56%
Nc1nonc1-c1nc2cnccc2n1C1CC1,7.32% and -5.94%,2.67% and 0.93%,3.5% and 4.4%,2.21% and 2.04%,0.55% and 1.2%,0.52% and -0.88%,-0.96% and 2.63%,4.06% and 0.83%,3.65% and 2.84%,2.85% and 1.97%,2.56% and 3.11%,3.83% and 3.92%,4.12% and 4.54%,5.16% and -2.65%,8.03% and 2.25%,2.63% and -1.89%,5.84% and 0.48%,3.44% and -2.1%,5.37% and -2.96%,-7.63% and -3.39%
Cc1c2ccc(N(C)c3ccnc(Nc4cccc(S(N)(=O)=O)c4)n3)cc2nn1C,-6.14%,19.6%,67.6%,37.9%,81.6%,39.5%,84.8%,42.9%,83.6%,11.3%,52.2%,43.4%,83.3%,16.7%,64.5%,1.38%,18.8%,19.5%,62.8%,-8.43%
CNC(=O)c1cncc(/C=C/c2ccccc2C)c1,12%,4.47%,16.5%,6.03%,28.8%,6.13%,22.7%,5.28%,19.3%,1.47%,4.28%,6.17%,31.7%,5.99%,25.9%,4.09%,4.22%,6.78%,16.1%,-3.18%
O=C(O[C@H]1CN[C@H](C#Cc2cc3ncnc(Nc4ccc5c(ccn5Cc5cc(F)ccc5F)c4)c3s2)C1)N1CCOCC1,-0.57%,1.52%,3.53%,4.04%,8.92%,1.92%,3.98%,3.74%,3.88%,3.97%,3.69%,2.24%,4.4%,3.14%,3.38%,4.15%,4.73%,1.18%,1.47%,-7.4%
CCN1CCC(C(=O)Nc2n[nH]c3nnc(-c4cccc(F)c4F)cc23)CC1,-6.98%,-0.54%,0.15%,0.08%,-0.56%,-0.54%,-0.16%,-1.28%,-1.04%,0.53%,1.7%,-0.98%,-1.38%,0.49%,0.51%,0.15%,1.71%,1.05%,1.43%,1.6%
CCS(=O)(=O)c1ccc(OC)c(Nc2ncc(-c3cccc(F)c3)o2)c1,-6.17%,30.8%,80.4%,40.8%,85.8%,38.6%,85%,41.9%,86.4%,4.78%,25.1%,52.5%,90.2%,39.8%,77.5%,4.12%,7.35%,32.8%,74.6%,-6.71%
